Reference: PubChem BioAssay (NCI)
The panel holds about 83,000 compounds, 20% with a hit somewhere; the sample as a whole holds those more often.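 Single-concentration screen, 48 h exposure, 96-well plates. Endpoint: percent growth. Below 10 = active.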 Calls of active or inactive are those of the source.

These molecules were tested on HL-60(TB) leukemia (assay: NCI-60 one-dose screen, 48 h (100 = growth as untreated, 0 = no growth, -100 = all killed)). Settings: 10 µM unless noted.

| SMILES | growth |
| --- | --- |
| CCN(CC)c1ccc(/C=N/NC(=O)c2ccc(NS(C)(=O)=O)cc2)cc1 | 3.16% (active) |
| CCO/C=N/C1=C(C#N)C(c2ccc(Cl)cc2)c2sc3c(CC)cccc3c2O1 (centres undefined) | -0.966% (active) |
| O=C1c2c(c3c4cccnc4[nH]c3c3ccc4ccccc4c23)C(=O)N1CCN1CCNCC1 | 64.2% (inactive) |
| O=C(N/N=C/c1cccs1)c1[nH]c2ccc(Br)cc2c1-c1ccccc1 | -48.3% (active) |
| O=C(CCCCCCN1CC(=O)N2[C@@H](c3ccc(Cl)c(F)c3)c3[nH]c4ccccc4c3C[C@H]2C1=O)NO | 85.1% (inactive) |
| O=C(Cn1cc(CN2C(=O)c3ccc([N+](=O)[O-])cc3C2=O)nn1)Nc1ccccc1Br | 101% (inactive) |
| CC(C)(O)c1cncc(-c2ccc3ncc(C#N)c(N4CCc5cc(F)c(Cl)cc54)c3c2)c1 | 11.5% (inactive) |
| NNc1nnc2nc(Nc3ccccc3)nc(Nc3ccc(S(N)(=O)=O)cc3)n12 | 108% (inactive) |
| COc1ccc(NCc2cn(-c3ccc(C(=O)O)cc3)nc2-c2cc(C(F)(F)F)cc(C(F)(F)F)c2)cc1 | 90.6% (inactive) |
| CNCCN(C)c1ccc(Nc2cc(NC3CC3)n3ncc(C#N)c3n2)cc1NC(C)=O | -7.57% (active) |
| O=C(Oc1ccc2ccc(=O)oc2c1)c1ccc(Cl)cc1 | 106% (inactive) |
| O=C1C(SCc2ccccc2)=C(Cl)CN1c1ccc(Cl)cc1 | 44% (inactive) |
| CN1CCC(n2cc(Nc3ncc4c(=O)n(-c5c(Cl)cccc5Cl)cc(Br)c4n3)cn2)CC1 | -13.8% (active) |
| Cc1nn(-c2ccccc2)c2ncnc(N/N=C/c3ccccc3)c12 | 91.5% (inactive) |
